A short description of assay [1]: A High-Content qHTS Against Drug Library for the Identification of Small Molecules that Inhibit DYT1 Early Onset Primary Dystonia-Associated Cell Pathology (AID 1645839; calls by dose curve). To be noted: HEK293 Flp-In EGFP-delE TorsinA, punctate imaging, 48 h; series mostly up to 46.1 µM. A digest of the protocol: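 In this high-content image screen, delE TorsinA mislocalization in inducible Flp-In 293 cells is scored as %pathology, with cell count serving as the counterscreen. Compound exposure lasts 48 h under tetracycline induction in reduced-serum medium.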
(qHTS replaces the single test concentration by a dilution series.)

Assay [2] deals with Cytochrome P450 2D6 (Homo sapiens) (UniProt P10635). In words: Cytochrome P450 family 2 subfamily D member 6 (CYP2D6) small molecule antagonists: luciferase biochemical (cell-free) qHTS assay (AID 1645840; active = well fitted curve in the direction sought with a large enough effect in the repeat runs; an effect the other way counts as inactive or inconclusive; also: nearly all actives have a fitted effect of over 55% in size; also: potency is read from the fitted curve at half-maximal effect; as to activity change, negative = inhibition: % is scaled to controls: 0 for no effect and ±100 for the full control effect). To be noted: P450-Glo CYP2D6 enzyme, luciferin luminescence, 1 h; series mostly up to 57.4 µM. A digest of the protocol:
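P450-Glo luminescent screen: recombinant CYP2D6 enzyme–proluciferin substrate mix preincubated with compound 10 min at room temperature, then NADPH regeneration added for 1 h at room temperature. Detection reagent added for 20 min; luciferin light read as relative luminescence units.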

The target in assay [3] is Cytochrome P450 2C9 (Homo sapiens) (UniProt P11712). Kind of assay: Cytochrome P450 family 2 subfamily C member 9 (CYP2C9) small molecule antagonists: luciferase biochemical (cell-free) qHTS assay (AID 1645842; active = well fitted curve in the direction sought with a large enough effect in the repeat runs; an effect the other way counts as inactive or inconclusive; also: nearly all actives have a fitted effect of over 55% in size; also: potency is read from the fitted curve at half-maximal effect; as to activity change, negative = inhibition: % is scaled to controls: 0 for no effect and ±100 for the full control effect). To be noted: P450-Glo CYP2C9 enzyme assay, luciferin luminescence; series mostly up to 57.4 µM. A digest of the protocol: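 Luminescence, after 20 min with luciferin detection reagent, reflected CYP2C9 turnover during a 1 h NADPH-driven reaction at 37C. Enzyme-substrate mix contained 0.4% bovine serum albumin and was preincubated with compound 10 min at room temperature.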
Sequence of Cytochrome P450 2C9 (Homo sapiens) (P11712 whole entry, looked up): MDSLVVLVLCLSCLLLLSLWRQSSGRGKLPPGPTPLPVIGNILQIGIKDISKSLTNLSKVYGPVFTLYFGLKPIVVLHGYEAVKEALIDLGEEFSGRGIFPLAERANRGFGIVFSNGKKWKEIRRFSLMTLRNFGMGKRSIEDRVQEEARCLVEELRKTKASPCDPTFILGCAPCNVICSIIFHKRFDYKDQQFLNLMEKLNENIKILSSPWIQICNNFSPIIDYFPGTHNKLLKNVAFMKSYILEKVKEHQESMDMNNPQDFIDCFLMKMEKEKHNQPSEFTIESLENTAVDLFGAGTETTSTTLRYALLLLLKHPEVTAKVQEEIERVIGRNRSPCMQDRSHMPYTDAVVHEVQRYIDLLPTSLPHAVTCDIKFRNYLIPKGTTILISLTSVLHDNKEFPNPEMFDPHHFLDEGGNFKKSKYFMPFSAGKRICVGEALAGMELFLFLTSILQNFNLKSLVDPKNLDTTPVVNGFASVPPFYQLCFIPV

A short description of assay [4]: Primary qHTS for inhibitors of nuclear receptor binding SET domain protein 2 (NSD2) in an isogenic RCH-ACV NSD2 p.E1099K mutant (9B) (AID 1645876). Also: nearly all actives have a fitted effect of over 70% in size. Also: potency is read from the fitted curve at half-maximal effect. As to activity change, negative = viability loss: % is scaled to controls: 0 for no effect and ±100 for the full control effect. To be noted: RCH-ACV NSD2 E1099K (9B) viability, CellTiter-Glo, 72 h; series mostly up to 44.9 µM.
Assay [5] is described as follows: Primary qHTS for inhibitors of nuclear receptor binding SET domain protein 2 (NSD2) in an RCH-ACV wild type WT cells (2C) (AID 1645877). Also: nearly all actives have a fitted effect of over 70% in size. Also: potency is read from the fitted curve at half-maximal effect. As to activity change, negative = cell killing: % is scaled to controls: 0 for no effect and ±100 for the full control effect. To be noted: RCH-ACV (leukaemia line) NSD2 WT (2C) viability, CellTiter-Glo, 72 h; series mostly up to 44.9 µM.
For assay [6], the target named is Rap guanine nucleotide exchange factor 3 (Homo sapiens) (UniProt O95398). In words: Confirmatory qHTS for antagonist of cAMP-regulated guanine nucleotide exchange factor 3 (EPAC1) (AID 1645880).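 Also: plate controls were DMSO only for no effect and full effect of the ATA control for full effect; nearly all actives have a fitted effect of over 55% in size.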 To be noted: EPAC1 Rap1B-BODIPY-GDP exchange, fluorescence; series mostly up to 115 µM. A digest of the protocol:
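Nucleotide exchange uses 100 nM EPAC1, 250 nM RAP1B-BODIPY-GDP and 50 uM GDP, with compounds in a concentration-titration series. After 5 min at room temperature, fluorescence (480 nm ex/540 nm em) is read every 5 min for 30 min. Data are normalized to control ATA and DMSO.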

For assay [7] the target is unchanged. In words: Confirmatory qHTS for agonist of cAMP-regulated guanine nucleotide exchange factor 3 (EPAC1) (AID 1645881).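 Also: EPAC1 catalysed release of BODIPY-GDP from Rap1B seen as fluorescence loss; nearly all actives have a fitted effect of over 75% in size.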 Conditions: EPAC1 Rap1B BODIPY-GDP exchange fluorescence, 100% = cAMP control response; series mostly up to 154 µM.
Assay [8] deals with Rap guanine nucleotide exchange factor 4 (Homo sapiens) (UniProt Q8WZA2). In words: Confirmatory qHTS for agonist of cAMP-regulated guanine nucleotide exchange factor 4 (EPAC2) (AID 1645884).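 Also: nucleotide exchange releases bodipy-GDP from Rap1 and this lowers its fluorescence; % is scaled to controls: 0 for no effect and ±100 for the full control effect; nearly all actives have a fitted effect of over 65% in size.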 To be noted: EPAC2 GEF activity, Rap1B-BODIPY-GDP fluorescence; series mostly up to 154 µM.
Sequence of Rap guanine nucleotide exchange factor 4 (Homo sapiens) (Q8WZA2 whole entry, looked up): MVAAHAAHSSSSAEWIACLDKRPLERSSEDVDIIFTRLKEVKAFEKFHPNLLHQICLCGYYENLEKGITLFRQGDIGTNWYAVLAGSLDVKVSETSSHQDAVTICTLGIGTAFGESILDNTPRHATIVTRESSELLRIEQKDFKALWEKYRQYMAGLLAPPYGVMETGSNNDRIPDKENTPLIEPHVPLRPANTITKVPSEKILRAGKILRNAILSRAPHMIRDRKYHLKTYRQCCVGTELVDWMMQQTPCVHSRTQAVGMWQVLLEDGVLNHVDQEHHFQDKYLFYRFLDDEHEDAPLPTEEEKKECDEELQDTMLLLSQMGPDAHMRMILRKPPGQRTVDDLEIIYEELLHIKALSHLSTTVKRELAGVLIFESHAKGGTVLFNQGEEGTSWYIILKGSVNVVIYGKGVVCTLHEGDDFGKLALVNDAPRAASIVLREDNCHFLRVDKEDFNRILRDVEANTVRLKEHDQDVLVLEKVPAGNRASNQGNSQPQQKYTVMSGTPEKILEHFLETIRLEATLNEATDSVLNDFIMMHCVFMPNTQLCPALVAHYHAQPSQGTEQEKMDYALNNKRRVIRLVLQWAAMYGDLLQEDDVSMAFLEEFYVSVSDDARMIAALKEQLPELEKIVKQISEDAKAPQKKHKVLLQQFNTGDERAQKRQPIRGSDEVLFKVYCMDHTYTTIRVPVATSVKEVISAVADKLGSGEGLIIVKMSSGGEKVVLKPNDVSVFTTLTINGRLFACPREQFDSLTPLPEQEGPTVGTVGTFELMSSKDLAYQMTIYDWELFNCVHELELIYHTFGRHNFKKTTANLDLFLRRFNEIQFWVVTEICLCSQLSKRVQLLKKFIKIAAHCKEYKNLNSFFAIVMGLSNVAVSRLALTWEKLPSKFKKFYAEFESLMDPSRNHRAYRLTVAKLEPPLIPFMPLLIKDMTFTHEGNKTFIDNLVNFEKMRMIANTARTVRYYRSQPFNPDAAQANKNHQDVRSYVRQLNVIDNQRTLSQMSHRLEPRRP
For assay [9] the target is unchanged. In words: Confirmatory qHTS for antagonist of cAMP-regulated guanine nucleotide exchange factor 4 (EPAC2) (AID 1645885). Also: nearly all actives have a fitted effect of over 25% in size. Also: potency is read from the fitted curve at half-maximal effect. Conditions: EPAC2 Rap1B-BODIPY-GDP exchange fluorescence, biochemical; series mostly up to 114 µM.

Several values for one entry are separate records, joined by “and”; a condition that tells them apart may be missing. Identical values can stand only once. Records with an inconclusive call do not appear. Some structures have more than one record in an assay (separate samples or runs), and their calls can disagree. Activity calls are given as the source filed them. Unless noted, calls follow the shape of the dose curve; as a rule, active = well fitted curve in the direction sought with a large enough effect; inconclusive = small, poorly fitted or top-dose-only effect, or another doubt; inactive = no such curve, though single readings can be large; an effect the other way counts as inactive or inconclusive. Numbered stars: 1 amine (or outer) side, 2 acyl side, 3 side chain; on linkers, the order of the positions; unused ones are H or OH. Bridge positions count the residues as written; N and C are the ends. Square brackets hold non-standard residues; d marks the D form. Peptide text beside a SMILES is read from it. I, II: the chains in the order shown. Actinocin(9to1) = Cc1c2oc3c(C)ccc(C(=O)[*:1])c3nc-2c(C(=O)[*:2])c(N)c1=O; NMeV = CN[C@H](C(=O)O)C(C)C; Sar = CNCC(=O)O

Data on 24 compounds can be found in PubChem BioAssay (NCATS).

Sequence of Rap guanine nucleotide exchange factor 3 (Homo sapiens) (O95398 whole entry, looked up): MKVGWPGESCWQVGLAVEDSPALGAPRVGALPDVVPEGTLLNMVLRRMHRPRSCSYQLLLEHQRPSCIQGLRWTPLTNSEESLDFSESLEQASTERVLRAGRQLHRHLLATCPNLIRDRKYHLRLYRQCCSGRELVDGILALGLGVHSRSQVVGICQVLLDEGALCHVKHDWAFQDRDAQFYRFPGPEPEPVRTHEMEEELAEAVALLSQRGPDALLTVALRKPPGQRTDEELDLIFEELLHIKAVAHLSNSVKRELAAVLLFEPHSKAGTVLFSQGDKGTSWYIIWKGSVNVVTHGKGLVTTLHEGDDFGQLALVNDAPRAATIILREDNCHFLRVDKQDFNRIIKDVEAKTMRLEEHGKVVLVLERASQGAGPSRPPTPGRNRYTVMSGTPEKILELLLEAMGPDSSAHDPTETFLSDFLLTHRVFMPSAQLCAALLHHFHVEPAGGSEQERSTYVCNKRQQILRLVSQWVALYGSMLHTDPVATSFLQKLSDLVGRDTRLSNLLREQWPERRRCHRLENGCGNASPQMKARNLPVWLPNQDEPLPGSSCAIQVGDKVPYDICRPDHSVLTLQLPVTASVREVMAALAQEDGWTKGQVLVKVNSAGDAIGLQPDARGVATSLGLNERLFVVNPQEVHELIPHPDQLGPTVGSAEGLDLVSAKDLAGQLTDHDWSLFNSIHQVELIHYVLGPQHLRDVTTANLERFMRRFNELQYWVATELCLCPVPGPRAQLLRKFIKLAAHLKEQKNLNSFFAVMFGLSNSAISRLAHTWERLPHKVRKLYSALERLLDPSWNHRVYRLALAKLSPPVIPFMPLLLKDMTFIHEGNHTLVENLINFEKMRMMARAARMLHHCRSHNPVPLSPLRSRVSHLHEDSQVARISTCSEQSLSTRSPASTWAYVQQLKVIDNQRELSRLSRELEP
Sequence of Cytochrome P450 2D6 (Homo sapiens) (P10635 whole entry, looked up): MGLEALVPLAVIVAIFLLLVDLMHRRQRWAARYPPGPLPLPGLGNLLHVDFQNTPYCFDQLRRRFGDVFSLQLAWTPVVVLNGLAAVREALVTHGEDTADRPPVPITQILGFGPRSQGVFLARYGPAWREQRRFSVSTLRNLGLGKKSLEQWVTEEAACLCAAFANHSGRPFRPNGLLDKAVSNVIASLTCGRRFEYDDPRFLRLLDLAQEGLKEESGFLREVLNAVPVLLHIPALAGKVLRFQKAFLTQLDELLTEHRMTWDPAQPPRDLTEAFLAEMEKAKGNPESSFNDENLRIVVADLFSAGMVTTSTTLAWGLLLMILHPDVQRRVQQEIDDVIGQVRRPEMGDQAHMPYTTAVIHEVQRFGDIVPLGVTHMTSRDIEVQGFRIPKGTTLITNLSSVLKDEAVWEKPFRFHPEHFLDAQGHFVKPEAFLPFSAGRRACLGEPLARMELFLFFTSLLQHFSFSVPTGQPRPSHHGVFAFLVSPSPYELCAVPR

As to `O=c1[nH]c(=O)n([C@H]2CCCO2)cc1F`, the Potency result in assay [1], in [2], in [3], in [4] and in assay [5] was “inactive” in each case.
As for `OC[C@@H](O)[C@@H](O[C@@H]1O[C@H](CO)[C@H](O)[C@H](O)[C@H]1O)[C@H](O)[C@@H](O)CO`, the Potency result in assay [1], in assay [2], in assay [3], in assay [4] and in [5] was “inactive” each time.
For the compound `O=S1(=O)c2cccc3cccc(c23)N1CCCN1CCN(c2ccc(F)cc2)CC1`, the Potency entry in [1], in assay [3], in assay [4] and in assay [5] was “inactive” each time. For the same compound, in assay [2], the Potency was 3.47 µM (active).
On to `CCn1cc(C(=O)O)c(=O)c2cnc(N3CCCC3)nc21`, for which the % pathology change, negative = correction in assay [1] was 0.401% [at 9.22 µM] (inactive). The activity change, negative = inhibition in [2] was -1.21% [at 11.5 µM] (inactive); in [3], -2.8% [at 11.5 µM] (inactive). Also, the activity change, negative = viability loss in [4] was 4% [at 9.23 µM] (inactive). Also, in assay [5], the activity change, negative = cell killing is -0.361% [at 9.23 µM] (inactive).
In the case of `CCCN1CCCC[C@H]1C(=O)Nc1c(C)cccc1C`, the Potency result in [1], in assay [3], in assay [4] and in assay [5] was “inactive” throughout. For the same compound, in [2], the Potency is 4.9 µM (active).
For `CCCCCCCCCCCCCCNCCO`, the Potency entry in [1] and in assay [3] was “inactive” each time. The results for the Potency in assay [2], in [4] and in assay [5] were 6.17 µM (active), 7.5 µM (active) and 7.5 µM (active), respectively.
Consider `CCN1CCCC1=O`, for which the Potency result in assay [1], in [2], in assay [3], in [4] and in assay [5] was “inactive” throughout.
As for `Cc1c(C(C)C)c(=O)n(-c2ccccc2)n1C`, the Potency result in assay [1], in assay [2], in assay [3], in assay [4] and in [5] was “inactive” throughout.
For the compound `Cc1c2oc3c(C)ccc(C(=O)N[C@@H]4C(=O)N[C@H](C(C)C)C(=O)N5CCC[C@H]5C(=O)N(C)CC(=O)N(C)[C@@H](C(C)C)C(=O)O[C@@H]4C)c3nc-2c(C(=O)N[C@@H]2C(=O)N[C@H](C(C)C)C(=O)N3CCC[C@H]3C(=O)N(C)CC(=O)N(C)[C@@H](C(C)C)C(=O)O[C@@H]2C)c(N)c1=O` (I: T[dV]P[Sar][NMeV] / II: T[dV]P[Sar][NMeV]; ester I:1-I:C, II:1-II:C; linker I:N-II:N via Actinocin(9to1)), the Potency entry in assay [1], in [2], in [3], in assay [4] and in [5] was “inactive” in each case.
Take `CCOc1ccc(NC(=O)CC(C)O)cc1` (configuration not stated): the Potency result in assay [1], in [2], in assay [3], in assay [4] and in assay [5] was “inactive” each time.
Take `CCN(CC)CCNC(=O)COc1ccc(Cl)cc1`: the Potency entry in assay [1], in [3], in [4] and in assay [5] was “inactive” each time. The Potency in assay [2] was 13.8 µM (active).
Take `N[C@@H](CCC(=O)N[C@@H](CS)C(=O)NCC(=O)O)C(=O)O`: the Potency result in assay [1], in assay [2], in assay [3], in assay [4] and in assay [5] was “inactive” throughout.
`Cc1onc(-c2c(Cl)cccc2Cl)c1C(=O)N[C@@H]1C(=O)N2[C@@H]1SC(C)(C)[C@@H]2C(=O)O`: the Potency result in assay [1], in [2], in [4] and in [5] was “inactive” each time. Moreover, in assay [3], the Potency was 20.4 µM (active).
Regarding `Cc1c(C(N)=O)cc([N+](=O)[O-])cc1[N+](=O)[O-]`, the Potency entry in [1], in assay [2], in assay [3], in [4] and in assay [5] was “inactive” in each case.
As for `CN(C)CCOc1ccccc1Cc1ccccc1`, the Potency entry in assay [1], in assay [3], in [4] and in assay [5] was “inactive” each time. Also, the Potency in [2] was 1.95 µM (active).
Regarding `Oc1cc(O)c2c(c1)O[C@H](c1ccc(O)c(O)c1)[C@H](O)C2`, the Potency entry in [1], in assay [2], in assay [3], in assay [4] and in assay [5] was “inactive” throughout.
For `C[C@H](CCC(=O)O)[C@H]1CC[C@H]2[C@@H]3C(=O)C[C@@H]4CC(=O)CC[C@]4(C)[C@H]3CC(=O)[C@]12C`, the Potency result in assay [1], in [2], in [3], in assay [4] and in [5] was “inactive” throughout.
As to `O=C1[C@H]2CCCC[C@H]2C(=O)N1CCCCN1CCN(c2nsc3ccccc23)CC1`, the Potency result in [1] and in assay [3] was “inactive” throughout. For the same compound, the Potency was 12.3 µM (active) in assay [2], 21.1 µM (active) in assay [4] and 23.7 µM (active) in [5].
`COc1cc(OC)cc(OC)c1`: the Potency entry in assay [1], in assay [2], in [3], in [4] and in assay [5] was “inactive” throughout.
Take `CCOC(=O)c1cccc(N)c1`: the Potency result in assay [1], in [2], in [3], in [4] and in assay [5] was “inactive” each time.
As to `CCCC(=O)O[C@]1(C(=O)CO)CC[C@H]2[C@@H]3CCC4=CC(=O)CC[C@]4(C)[C@H]3[C@@H](O)C[C@@]21C`, the Potency result in assay [1], in assay [2] and in assay [3] was “inactive” throughout. Also, in [5], the Potency was 0.0299 µM (active).
For the compound `CC(=O)Oc1ccc(C(c2ccc(OC(C)=O)cc2)c2ccccn2)cc1`, the Potency result in [1], in [4], in [6] and in assay [8] was “inactive” each time. For the same compound, the Potency in assay [2] is 15.5 µM (active); in assay [3] it was 17.4 µM (active); in [9] it was “inactive and 44.1 µM (active)”. In addition, in assay [7], the result was inactive.
Consider `CCOc1ccc2nc3cc(N)ccc3c(N)c2c1`, for which the Potency result in assay [1] and in assay [3] was “inactive” each time. The Potency in assay [2] is 15.5 µM (active); in assay [4], 5.96 µM (active); in assay [5], 5.31 µM (active).
`CC(=O)N/N=C/c1ccc([N+](=O)[O-])o1`: the Potency result in [1] and in [3] was “inactive” in each case. Moreover, the Potency is 15.5 µM (active) in assay [2], 9.44 µM (active) in [4] and 8.41 µM (active) in [5].
